Measurements published in PubChem BioAssay AID1159580 (chemical genetic matrix, 2015).
Screen size: about 5,500 compounds; about 2,000 (36%) were called active. Another 18% or so got no clear call; they are omitted. No stated cut-off is given here; in the data, active means normalized growth mostly below about 0.91 (no sharp cut-off); inconclusive means no clear call, values can overlap the other calls; inactive means mostly above about 0.92. This is one part of the list.

Test: chemical genetic growth profiling, strain panel (AID 1159580);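 further: tested at 20 µM; growth read once vehicle control cultures reached saturation at 30 °C; 1 = growth at the plate median or of vehicle wells; lower values mean less growth of the strain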
Conditions: S. cerevisiae deletion strains, growth OD
[1] = locus YBR021W, strain FUR4, active compounds read low
[2] = locus YBR229C, strain ROT2, active compounds read low
[3] = locus YCL029C, strain bik1, active compounds read low
[4] = locus YDL035C, strain GPR1, active compounds read low
[5] = locus YDL074C, strain BRE1, active compounds read low
[6] = locus YDL101C, strain DUN1, active compounds read low
[7] = locus YDL185W, strain tfp1, active compounds read low
[8] = locus YDL192W, strain arf1, active compounds read low
[9] = locus YDR101C, strain arx1, active compounds read low
[10] = locus YDR162C, strain NBP2, active compounds read low
[11] = locus YDR318W, strain mcm21, active compounds read low
[12] = locus YDR388W, active compounds read low
[13] = locus YDR502C, strain sam2, active compounds read low
[14] = locus YEL061C, strain CIN8, active compounds read low
[15] = locus YER110C, active compounds read low
[16] = locus YER155C, strain BEM2, active compounds read low
[17] = locus YER167W, strain BCK2, active compounds read low
[18] = locus YGL078C, strain dbp3, active compounds read low
[19] = locus YGL086W, strain mad1, active compounds read low
[20] = locus YGL248W, strain PDE1, active compounds read low
[21] = locus YGR078C, strain PAC10, active compounds read low
[22] = locus YGR135W, strain pre9, active compounds read low
[23] = locus YGR252W, strain gcn5, active compounds read low
[24] = locus YHR030C, strain SLT2, active compounds read low
[25] = locus YHR079C, strain IRE1 (second series), active compounds read low
[26] = locus YHR094C, strain hxt1, active compounds read low
[27] = locus YHR129C, strain ARP1, active compounds read low
[28] = locus YHR200W, strain rpn10, active compounds read low
[29] = locus YIL066C, strain RNR3, active compounds read low
[30] = locus YIL073C, strain SPO22, active compounds read low
[31] = locus YIL125W, strain kgd1, active compounds read low
[32] = locus YIR030C, strain dcg1, active compounds read low
[33] = locus YJL095W, strain BCK1, active compounds read low
[34] = locus YJL134W, strain LCB3, active compounds read low
[35] = locus YJL168C, strain set2, active compounds read low
[36] = locus YJL187C, strain SWE1 (second series), active compounds read low
[37] = locus YJR043C, strain POL32, active compounds read low
[38] = locus YJR075W, strain HOC1, active compounds read low
[39] = locus YKL009W, strain mrt4, active compounds read low
[40] = locus YKL068W, active compounds read low
[41] = locus YKL085W, strain MDH1 (second series), active compounds read low
[42] = locus YKL085W, strain MDH1, active compounds read low
[43] = locus YKR001C, strain vps1, active compounds read low
[44] = locus YLR039C, strain RIC1, active compounds read low
[45] = locus YLR058C, strain SHM2, active compounds read low
[46] = locus YLR102C, strain apc9, active compounds read low
[47] = locus YLR262C, strain YPT6, active compounds read low
[48] = locus YLR268W, strain sec22, active compounds read low
[49] = locus YLR330W, strain CHS5, active compounds read low
[50] = locus YLR342W, strain FKS1 (second series), active compounds read low
[51] = locus YLR371W, strain rom2, active compounds read low
[52] = locus YLR418C, strain cdc73, active compounds read low
[53] = locus YML016C, strain PPZ1, active compounds read low
[54] = locus YML032C, strain rad52, active compounds read low
[55] = locus YML124C, strain tub3, active compounds read low
[56] = locus YMR078C, strain ctf18, active compounds read low
[57] = locus YMR223W, strain ubp8, active compounds read low
[58] = locus YMR307W, strain GAS1, active compounds read low
[59] = locus YNL067W, strain RPL9B, active compounds read low
[60] = locus YNL128W, strain TEP1, active compounds read low
[61] = locus YNL233W, strain BNI4, active compounds read low
[62] = locus YNL250W, strain rad50, active compounds read low
[63] = locus YNL271C, strain bni1, active compounds read low
[64] = locus YNL298W, strain CLA4, active compounds read low
[65] = locus YNL307C, strain MCK1, active compounds read low
[66] = locus YNL322C, strain KRE1, active compounds read low
[67] = locus YNR052C, strain pop2, active compounds read low
[68] = locus YOL147C, strain pex11, active compounds read low
[69] = locus YOR061W, strain CKA2, active compounds read low
[70] = locus YOR069W, strain VPS5, active compounds read low
[71] = locus YOR136W, strain idh2, active compounds read low
[72] = locus YOR144C, strain elg1, active compounds read low
[73] = locus YOR184W, strain ser1, active compounds read low
[74] = locus YOR316C, strain cot1, active compounds read low
[75] = locus YPR119W, strain clb2, active compounds read low
[76] = locus YPR141C, strain kar3, active compounds read low
[77] = locus YPR163C, strain tif3, active compounds read low
[78] = locus YPR167C, strain met16, active compounds read low
[79] = strain wtn01, active compounds read low

Measured: normalized growth

CC(C)(O)[C@@H]1Cc2cc3ccc(=O)oc3cc2O1
inactive: [1] 1.03 | [2] 1 | [3] 1.01 | [4] 1.02 | [5] 1.04 | [6] 1.01 | locus YDL134C, strain PPH21, active compounds read low 1 | [7] 1.02 | [8] 1.03 | [9] 1 | locus YDR150W, strain NUM1, active compounds read low 1 | [10] 0.989 | [11] 1.01 | [12] 1.01 | [13] 1.04 | [14] 1 | [15] 1.01 | [16] 1 | [17] 1.02 | [18] 1.01 | [19] 1.03 | [20] 1.01 | [21] 1 | [22] 0.996 | locus YGR229C, strain SMI1, active compounds read low 1.04 | [23] 0.991 | [24] 1.01 | [25] 1 | [26] 1.01 | [27] 1.01 | [28] 1.03 | [29] 1.01 | [30] 1.02 | [31] 1.02 | [32] 1.02 | [33] 1.03 | [34] 1.02 | [35] 1.03 | [36] 1.01 | [37] 1.01 | [38] 1.01 | [39] 1.01 | [40] 1.02 | [41] 1 | [42] 1 | [43] 1.01 | [44] 1.01 | [45] 1.01 | [46] 1.02 | [47] 0.995 | [48] 1.03 | [49] 1.01 | [50] 1.07 | [51] 1.02 | [52] 0.989 | [53] 1.01 | [54] 1.02 | [55] 1.02 | [56] 1.03 | [57] 0.997 | [58] 1.1 | [59] 0.999 | [60] 1.02 | [61] 1.02 | [62] 1 | [63] 1 | [64] 1.01 | [65] 1.03 | [66] 1.01 | [67] 1.01 | locus YOL012C, strain htz1 1.44 | [68] 1.01 | [69] 1.01 | [70] 1.01 | [71] 1.02 | [72] 1 | [73] 1 | [74] 1.05 | locus YPL241C, strain CIN2, active compounds read low 1.01 | [75] 1.02 | [76] 1.01 | [77] 1.01 | [78] 1.03 | [79] 1.05

CC(C)C1COc2cc3oc(=O)ccc3cc2O1 (stereo not given)
active: [1] 0.0979 | [2] 0.837 | [3] 0.616 | [4] 0.389 | [5] 0.287 | [6] 0.293 | [7] 0.874 | [8] 0.0841 | [9] 0.714 | [10] 0.0569 | [11] 0.546 | [12] 0.241 | [13] 0.289 | [14] 0.17 | [15] 0.698 | [16] 0.592 | [17] 0.503 | [19] 0.589 | [20] 0.257 | [21] 0.191 | [22] 0.366 | [23] 0.209 | [24] 0.0511 | [25] 0.89 | [26] 0.92 | [27] 0.396 | [28] 0.433 | [29] 0.223 | [30] 0.122 | [32] 0.701 | [33] 0.0654 | [34] 0.906 | [35] 0.834 | [36] 0.497 | [37] 0.218 | [38] 0.688 | [43] 0.0786 | [44] 0.106 | [45] 0.466 | [46] 0.887 | [47] 0.148 | [48] 0.443 | [49] 0.0515 | [50] 0.0669 | [51] 0.0882 | [52] 0.125 | [53] 0.381 | [54] 0.639 | [55] 0.738 | [56] 0.792 | [57] 0.44 | [58] 0.196 | [59] 0.711 | [60] 0.348 | [61] 0.285 | [63] 0.728 | [64] 0.754 | [65] 0.157 | [66] 0.0872 | [67] 0.145 | locus YOL006C, strain TOP1, active compounds read low 0.152 | [68] 0.66 | [69] 0.101 | [70] 0.519 | [71] 0.842 | [72] 0.843 | [73] 0.262 | [74] 0.875 | [75] 0.336 | [77] 0.703 | [78] 0.636 | [79] 0.394
inactive: [18] 0.976 | [31] 0.958 | [39] 0.916 | [40] 0.964 | [41] 0.945 | [42] 0.945 | [62] 0.989 | locus YOL012C, strain htz1 0.681 | [76] 0.959
